This passage reports growth results from PubChem BioAssay (NCI).

Molecules are shown by their SMILES. The panel holds about 83,000 compounds, 20% with a hit somewhere; the sample as a whole holds those more often.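 Single-dose data. Exposure time 48 hours. Values below 10 considered active.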 Unmarked numbers belong to inactive results. Activity calls are given as the source filed them.

Among the test systems are HCT-15 colon; SNB-19 CNS; U251 CNS; PC-3 prostate; SK-MEL-5 melanoma; UACC-62 melanoma; LOX IMVI melanoma; SK-MEL-28 melanoma; SK-MEL-2 melanoma; SN12C renal; UO-31 renal; TK-10 renal; ACHN renal; CAKI-1 renal; A498 renal; CCRF-CEM leukemia; MOLT-4 leukemia; EKVX NSCLC.
Assay in all cases: NCI-60 one-dose screen, 48 h (100 = growth as untreated, 0 = no growth, -100 = all killed)
Common to all, as to conditions: 10 µM unless noted

Take `CC(=O)Nc1ccc(S(=O)(=O)n2ccc(-c3ccc4c(c3)CCC(C)(C)O4)n2)cc1`: the growth was 59.3% in the test with HCT-15 colon; 73.3% in the test with SNB-19 CNS; 66% with U251 CNS; 44.4% in the test with PC-3 prostate; 26.3% in the test on SK-MEL-5 melanoma; 62.4% in the test on UACC-62 melanoma. The growth was 64.1% in the test on LOX IMVI melanoma; 93.1% in the test on SK-MEL-28 melanoma; 53.5% in the test on SK-MEL-2 melanoma; 89% in the test on SN12C renal; 67.9% in the test with UO-31 renal; 55.1% in the test with TK-10 renal. Also, the growth in the test on ACHN renal was 79.3%; in the test on CAKI-1 renal, 48.8%; in the test with A498 renal, 21.9%; in the test with CCRF-CEM leukemia it was 55.4%; in the test with MOLT-4 leukemia it was 50.7%.

As to `O=C(C1=Cc2cc3ccccc3n2Cc2cnnn21)c1ccccc1`, the growth in the test on HCT-15 colon is 38.6%; in the test with SNB-19 CNS, 32.2%; in the test on U251 CNS, 32.6%; in the test on PC-3 prostate it was 47.7%; with SK-MEL-5 melanoma, 45.8%; with UACC-62 melanoma, 44.4%. In addition, the growth with LOX IMVI melanoma was 49.8%; in the test on SK-MEL-28 melanoma, 64.8%; in the test on SK-MEL-2 melanoma, 44.1%; in the test with EKVX NSCLC, 82.9%; in the test on SN12C renal, 50.3%; in the test on UO-31 renal, 64.8%. Besides, the growth was 72.7% with TK-10 renal; 74.6% in the test with ACHN renal; 58% in the test with CAKI-1 renal; 71.7% in the test on A498 renal; 53% with CCRF-CEM leukemia; 42.1% with MOLT-4 leukemia.

For `O=C(CCl)N(C1CCCCC1)C1CCCCC1`, the growth in the test on HCT-15 colon was 98.4%; in the test with SNB-19 CNS, 109%; in the test on U251 CNS, 104%; in the test on PC-3 prostate, 93.7%; with SK-MEL-5 melanoma it was 93.3%; with UACC-62 melanoma, 102%. The growth is -3.14% (active) in the test on LOX IMVI melanoma; 104% in the test on SK-MEL-28 melanoma; 108% in the test on SK-MEL-2 melanoma; 104% in the test on EKVX NSCLC; 107% in the test with SN12C renal; 98.3% in the test on UO-31 renal. Further, the growth with TK-10 renal is 104%; in the test with ACHN renal, 109%; with CAKI-1 renal, 98.7%; in the test with A498 renal it was 91.7%; with CCRF-CEM leukemia, 42.6%; in the test with MOLT-4 leukemia, 110%.

As to `NC(=O)CCCN1C/C(=C\c2ccccc2)C(=O)c2ccccc21`, the growth was 105% in the test on HCT-15 colon; 88.7% in the test with SNB-19 CNS; 96.7% with U251 CNS; 89.6% with PC-3 prostate; 104% in the test on SK-MEL-5 melanoma; 87.2% in the test with UACC-62 melanoma. Besides, the growth with LOX IMVI melanoma was 104%; in the test on SK-MEL-2 melanoma, 90.4%; in the test on EKVX NSCLC it was 106%; in the test on SN12C renal, 92.4%; with UO-31 renal, 78.1%; in the test on TK-10 renal, 95%. The growth in the test with ACHN renal is 98.7%; in the test on CAKI-1 renal, 90.6%; with A498 renal, 107%; with CCRF-CEM leukemia, 110%; with MOLT-4 leukemia it was 104%.

As to `Cc1ccc2nc(Cl)cc(=O)n2c1`, the growth in the test on HCT-15 colon is 102%; in the test with SNB-19 CNS it was 105%; with U251 CNS, 119%; in the test with PC-3 prostate, 96.9%; in the test on SK-MEL-5 melanoma, 120%; in the test with UACC-62 melanoma, 102%. Further, the growth in the test with LOX IMVI melanoma is 112%; with SK-MEL-28 melanoma it was 120%; in the test with SK-MEL-2 melanoma, 107%; with EKVX NSCLC, 114%; with SN12C renal it was 101%; in the test with UO-31 renal, 84.3%. The growth was 109% in the test with TK-10 renal; 99.1% with ACHN renal; 111% in the test with CAKI-1 renal; 107% in the test on A498 renal; 94.4% with CCRF-CEM leukemia; 106% in the test with MOLT-4 leukemia.

In the case of `C=CCn1cc(-c2nc3ccccc3s2)c2cc(-c3ccc4c5c(cccc35)C(=O)N(CCN3CCNCC3)C4=O)ccc21`, the growth in the test with HCT-15 colon was 16.1%; with SNB-19 CNS it was 90%; in the test on U251 CNS, 95.2%; with PC-3 prostate, 65.2%; in the test on SK-MEL-5 melanoma, 99.1%; with UACC-62 melanoma it was 93.6%. Also, the growth in the test on LOX IMVI melanoma was 77.6%; with SK-MEL-28 melanoma, 107%; with SK-MEL-2 melanoma it was 99%; with EKVX NSCLC, 87.8%; in the test with SN12C renal it was 76.3%; in the test with UO-31 renal it was 80.7%. Besides, the growth in the test on TK-10 renal was 132%; in the test on ACHN renal, 67.4%; with CAKI-1 renal, 74%; in the test with A498 renal, 98.9%; with CCRF-CEM leukemia it was 30.2%; in the test on MOLT-4 leukemia it was 92.8%.

On to `COc1cccc(/C=C/C(=O)Nc2cc(OC)c3c(c2)OCO3)c1`, for which the growth in the test with HCT-15 colon was 101%; in the test with SNB-19 CNS it was 96.7%; in the test with U251 CNS, 91.3%; with PC-3 prostate it was 97.8%; with SK-MEL-5 melanoma it was 94.1%; with UACC-62 melanoma, 92%. The growth with LOX IMVI melanoma was 95.8%; with SK-MEL-28 melanoma, 114%; in the test on EKVX NSCLC it was 92.4%; with SN12C renal it was 93.8%; in the test on UO-31 renal it was 101%; in the test on TK-10 renal, 98.4%. In addition, the growth with ACHN renal was 102%; with CAKI-1 renal, 93.7%; in the test with A498 renal it was 69.5%; in the test with MOLT-4 leukemia, 89.5%.

For `Cc1ccc(-c2cc3nc(C(Cl)Cl)nc(-c4ccccc4C)n3n2)cc1`, the growth was 33.2% with HCT-15 colon; 70.2% with SNB-19 CNS; 46.3% with U251 CNS; 43.1% with PC-3 prostate; 82.6% in the test on SK-MEL-5 melanoma; 59.7% with UACC-62 melanoma. For the same compound, the growth in the test on SK-MEL-28 melanoma was 89.1%; with SK-MEL-2 melanoma, 94.5%; in the test on EKVX NSCLC, 71.1%; in the test on SN12C renal, 86.7%; in the test with UO-31 renal it was 75.3%; with TK-10 renal, 54.8%. The growth in the test with ACHN renal was 49.1%; in the test with CAKI-1 renal it was 48.1%; in the test with A498 renal, 74.4%; in the test on CCRF-CEM leukemia, 96.1%; in the test with MOLT-4 leukemia it was 62.9%.

As to `CCc1cnc(=S)n(-c2ccccc2)c1`, the growth with HCT-15 colon was 103%; in the test with SNB-19 CNS it was 107%; in the test on U251 CNS, 117%; in the test with PC-3 prostate, 98.7%; in the test on SK-MEL-5 melanoma, 117%; with UACC-62 melanoma, 109%. In addition, the growth is 95.4% in the test with LOX IMVI melanoma; 114% with SK-MEL-28 melanoma; 103% in the test on SN12C renal; 97% in the test with UO-31 renal; 122% in the test on TK-10 renal; 99.6% in the test with ACHN renal. Moreover, the growth with A498 renal was 117%; with CCRF-CEM leukemia, 129%; in the test with MOLT-4 leukemia, 125%.
